# HEK293 tox: cytotoxic in the GLP-1 receptor inverse agonist counter-screen | HEK293 cAMP-luciferase reporter cells, luminescence, 24 h | Potency, µM (series often up to 38.3 µM), inactives show top-dose activity change, negative = inhibition, hits mostly inhibitors | 0.13% of 410,000 active | AID 624418;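 also: loss of luciferase light is scored as toxicity; potency is read from the fitted curve at half-maximal effect; % is scaled to controls: 0 for no effect and ±100 for the full control effect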
#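 Cells in DMEM/10% Nu serum/1% pen-strep, 1536-well format. Pre-incubated 12 h, dosed with 23 nL compound, incubated a further 24 h. Luciferase detection, 12 min at room temp, luminescence.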
# D3 antag: blocks the human D3 dopamine receptor | 2.5% of 360,000 active | max response, negative = inhibition, % | D3R cells, DiscoveRx beta-arrestin luminescence, antagonist mode; stronger effect = lower value; in the data active = max response below about -50%; inconclusive = no clear call, values can overlap the other calls; also: % is scaled to controls: 0 for no effect and ±100 for the full control effect
#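 Cells plated overnight at 1500 cells/well, then exposed to library compounds with dopamine controls for 90 minutes at 37 degrees C. DiscoveRx reagent added for 30–60 minutes at room temperature; luminescence read, quantitative HTS format.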
# GLP1R ag: agonists of human GLP-1 receptor; P43220; HEK293 GLP-1R CRE-luciferase, luminescence, 4-6 h; cells express a hypersensitive GLP-1R form; Potency, µM (titrated, usually from 45.6 µM), inactives show at the highest dose activation, usual class: activators; 0.007% of 380,000 active; AID 624172; also: potency is read from the fitted curve at half-maximal effect; % of control where 0% means no effect
# Target sequence (P43220 whole entry, looked up): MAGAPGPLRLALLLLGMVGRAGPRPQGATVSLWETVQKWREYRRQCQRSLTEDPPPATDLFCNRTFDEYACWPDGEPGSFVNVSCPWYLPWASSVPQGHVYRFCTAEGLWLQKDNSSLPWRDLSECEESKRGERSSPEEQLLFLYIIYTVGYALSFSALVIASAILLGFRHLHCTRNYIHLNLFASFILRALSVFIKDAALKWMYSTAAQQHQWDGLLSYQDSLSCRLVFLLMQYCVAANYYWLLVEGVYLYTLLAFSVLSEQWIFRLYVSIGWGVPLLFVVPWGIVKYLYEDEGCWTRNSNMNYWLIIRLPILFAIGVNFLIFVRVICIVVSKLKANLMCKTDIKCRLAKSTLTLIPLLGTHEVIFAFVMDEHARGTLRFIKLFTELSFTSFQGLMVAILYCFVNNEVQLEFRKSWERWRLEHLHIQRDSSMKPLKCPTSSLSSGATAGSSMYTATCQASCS
# ClpP mod: qHTS Assay for Activators of ClpP; ATP-dependent Clp protease proteolytic subunit (Bacillus subtilis (strain 168)), P80244; purified B. subtilis ClpP, FRET peptide cleavage, 20 min; Potency, µM (series often up to 57.5 µM), for inactives: top-dose activity change, negative = active; 1.9% of 340,000 active; AID 651965, 2013; active = well fitted falling curve with a large enough effect; inconclusive = small, poorly fitted or top-dose-only effect; inactive = no such curve, though single readings can be large or run the other way; also: potency is read from the fitted curve at half-maximal effect; the source files actives as falling curves though it sought activators and does not explain the sign; nearly all actives have a fitted effect of over 65% in size
# Target sequence (P80244 whole entry, looked up): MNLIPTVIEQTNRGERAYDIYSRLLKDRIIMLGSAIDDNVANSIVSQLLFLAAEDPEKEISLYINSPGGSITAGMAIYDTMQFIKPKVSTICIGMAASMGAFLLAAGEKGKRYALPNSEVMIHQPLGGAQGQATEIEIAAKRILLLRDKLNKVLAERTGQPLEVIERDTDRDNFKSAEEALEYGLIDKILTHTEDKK
#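 Buffer: 100 mM Tris/HCl pH8, 100 mM KCl, 0.05% low protease BSA, 2.5% glycerol, 0.01% Tween-20. ClpP 10 microg/mL final; 20 min RT; delta FRET normalized to ADEP and DMSO controls.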
# DRD3 agonist: agonists of human D3 dopamine receptor; P35462; D3R DiscoveRx beta-arrestin cells, luminescence, 90 min; max activation, %; 0.58% of 410,000 active; AID 652048; in the data active = max activation above about 30%; also: 0% is about no effect
#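 Agonist mode: compounds and dopamine controls were applied to plated cells for 90 min at 37 degrees C after an overnight attachment at 1500 cells/well. Luminescent read-out followed 30 - 60 minutes at room temperature with DiscoveRx detection reagent.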
# GLP1R inv ag: acts as inverse agonist at human GLP-1 receptor; Potency, µM (doses to about 38.3 µM), for the others: at the highest dose activity change, negative = inhibition, most hits filed as inhibitors; HEK293 GLP-1R CRE-luciferase, luminescence, 24 h; GLP-1R form is constitutively active; 1.6% of 410,000 active; P43220; also: potency is read from the fitted curve at half-maximal effect; % is scaled to controls: 0 for no effect and ±100 for the full control effect; nearly all actives have a fitted effect of over 55% in size
#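 Seeding at 200 cells/uL, 12 h culture, 24 hr compound treatment, then luciferase reagent and a luminescence read; cells are HEK293 stably expressing a constitutively active GLP-1R plus cAMP-responsive luciferase.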
# An asterisk follows results filed as active; u = inconclusive; x = no result given. Compounds with a hit are over-represented: about 5.7% of the library has one in this group of screens. Unless noted, calls follow the shape of the dose curve; as a rule, active = well fitted curve in the direction sought with a large enough effect; inconclusive = small, poorly fitted or top-dose-only effect, or another doubt; inactive = no such curve, though single readings can be large; an effect the other way counts as inactive or inconclusive.
SMILES,HEK293 tox,D3 antag,GLP1R ag,ClpP mod,DRD3 agonist,GLP1R inv ag
Cc1cc([N+](=O)[O-])nn1CC(=O)NNC(=S)Nc1ccc(F)cc1,-2%,-25,-1%,-10%,-2,23%
CCCc1nc2oc3c(NCC(C)O)ncnc3c2c2c1CCCC2 (centres undefined),14%,28,8%,4%,6,4%
CCCOc1ccc(OCCNC2CCCC2)cc1,-6%,-10,1%,1%,-10,-8%
O=C(O)C1C2CCC(O2)C1C(=O)Nc1cccc(Cl)c1 (centres undefined),-12%,1,5%,x,-1,u
Cc1ccc(CNC(=O)c2ccc(N3Cc4ccccc4Oc4ncccc43)s2)cc1,1%,x,x,u,3,-20%
Fc1ccccc1N1CCN(Cc2nnc(-c3ccc4c(c3)OCO4)o2)CC1,-4%,x,x,35µM*,14,-2%
COc1ccc2c(c1)CCc1c(C(=O)Nc3c(C)nn(Cc4ccccc4Cl)c3C)noc1-2,-11%,x,x,-7%,-8,10µM*
Cc1ccnc(SCc2ccc([N+](=O)[O-])cc2)n1,14%,-57*,6%,x,-4,45%
COc1cc2c(-c3ccccc3C)nc3c(c(C)nn3-c3ccccc3)c2cc1OC,-7%,x,x,5%,41*,-5%
CC(C)CCN(Cc1ccco1)C(=O)c1cc2c(s1)-c1ccccc1OC2,2%,x,-2%,4%,5,u
CCOC(=O)C1CCN(C(=O)C2CCN(C3=NS(=O)(=O)C(c4ccc(C)cc4)=C3CC)CC2)CC1,-2%,x,x,1%,-16,3%
Cn1c(SCC(=O)N2CC(=O)Nc3ccccc32)nnc1C(F)(F)F,1%,10,-6%,1%,7,-4%
Cc1nc2ccccc2c2oc(C(=O)N3CC(C)CC(C)C3)cc12 (centres undefined),1%,9,-3%,-2%,0,u
COC(=O)c1cc2oc3ccccc3c2n1CC(=O)N1CCCc2ccccc21,15%,-3,-2%,8.9µM*,3,4%
COc1ccc2oc(C(=O)OCC(=O)N3CC(C)CC(C)C3)c(C)c2c1 (centres undefined),10%,6,4%,14µM*,-5,u
OCCCN=c1cc(-c2ccccc2)oc2ccc(Cl)cc12,u,-13,-28%,32µM*,0,u
Cc1cccc2c1-c1sc(C(=O)NCCCN3CCC(C)CC3)cc1CO2,-13%,-95*,5%,4%,-15,u
CCOc1cc(/C=C2\SC(=S)N(Nc3ccccc3)C2=O)ccc1O,-8%,u,-3%,-2%,-15,u
CN1CCN(S(=O)(=O)c2ccc(NC(=O)c3cccs3)cc2)CC1,4%,-27,1%,-1%,-2,1%
Oc1cccc2ccc(/C=C/c3ccccc3Cl)nc12,0%,-176*,8%,-1%,-22,-3%
CC(C)(C)NCC(O)COc1ccc(NC(=O)NC2CCCCC2)cc1 (centres undefined),x,x,-1%,x,-6,x
CN(C)CCCNc1ncnc2scc(-c3ccccc3)c12,0%,u,-4%,x,-10,11µM*
COc1ccccc1N1CCN(C(=O)CSc2nc3ccccc3nc2N2CCCCC2)CC1,1%,26,6%,-14%,14,5µM*
Cc1ccc(NC(=S)Nc2ccccn2)c(C)c1,5µM*,7,10%,-3%,-9,u
COc1ccc(Cc2nc3ccc(C(=O)N4CCCCC4CO)cc3o2)cc1OC (centres undefined),5%,17,0%,0%,2,43%
SMILES,HEK293 tox,D3 antag,GLP1R ag,ClpP mod,DRD3 agonist,GLP1R inv ag
O=C1Nc2c(Br)cccc2C1=O,-5%,-94*,-3%,32%,-40,8%
CC(C)(C)c1cc(C(=O)N/N=C/c2cc3c(cc2Br)OCO3)n[nH]1,-13%,-88*,7%,-28%,-24,u
CCOc1ccc(/C=N/NC(=O)c2ccccc2Cl)cc1CN1CC2CC(C1)c1cccc(=O)n1C2 (centres undefined),-5%,-85*,20%,-4%,-94,12%
COC(=O)c1ccccc1NC(=O)c1nc(S(=O)(=O)Cc2ccccc2)ncc1Cl,3%,-77*,-7%,2%,-1,4%
O=C(c1cc(C2CC2)nc2ccc(Br)cc12)N1N=C(C(F)F)CC1(O)C(F)F (centres undefined),u,-62*,-18%,1%,-1,u
CC(C)c1ccccc1NC(=S)NC1CCN(Cc2ccccc2)CC1,u,-79*,0%,-2%,-40,u
Cc1ccc(Cl)cc1N1CCN(C(=O)c2cn(C)c3ccc(S(=O)(=O)N4CCCC4)cc3c2=O)CC1,-6%,x,x,-3%,-27,0%
CCOC(=O)c1c(SCCN2CCCC2)n(-c2ccccc2)c(=S)n(-c2ccccc2)c1=O,-11%,-119*,-1%,-2%,-17,u
CCN(CCCNC(=O)c1cc2c(Cl)nc3ccccc3c2s1)Cc1ccccc1,-9%,x,1%,-5%,-16,u
Cc1cc(=O)[nH]c(SCC(=O)Nc2nc(-c3ccccc3)c(-c3ccccc3)o2)n1,10%,-4,3%,x,-8,6%
Cc1cc(=O)oc2cc(OC(C)C(=O)Nc3ccc(N4CCCCC4)cc3)ccc12 (centres undefined),3%,-8,2%,-2%,-22,11%
CCCc1nnc(NC(=O)Cc2coc3ccc(C(C)C)cc23)s1,8%,x,x,0%,-16,-10%
COc1cccc(-c2cnc(NCc3cc(Cl)ccc3O)n2C)c1,-2%,-16,-8%,28µM*,-4,u
O=C(NC1CCCC1)C1c2ccccc2OCC(=O)N1Cc1cccnc1 (centres undefined),7%,u,-2%,-7%,6,13%
Cc1ccccc1-c1noc(CSc2nnc(Cc3ccccc3)n2-c2ccc(F)cc2)n1,-8%,x,x,-2%,9,u
COc1cc(O)cc(O)c1C(=O)/C=C/c1ccccc1,-7%,0,1%,0%,-32,-21%
Cc1ccc(NC(=O)C2CCCN2S(=O)(=O)c2ccc3c(c2)CCCC(=O)N3)cc1C (centres undefined),-6%,x,x,-1%,8,9%
CCc1cccc(CC)c1NC(=O)CO/N=C(\N)CC(=O)NC1CCCCC1,-2%,15,6%,-2%,-10,-2%

# Assay outcomes deposited in PubChem BioAssay by National Center for Advancing Translational Sciences (NCATS).
